Rab9 promoter act – activators of Rab9 promoter; Potency, µM (top dose mostly 9.22 µM), for the others: at the highest dose activation, negative = inhibition, hits mostly activators; actives 2.8% (n = 320,000); AID 485297; Huh7 Rab9 promoter-luciferase reporter, luminescence, 24 h; further: % of control where 0% means no effect; nearly all actives have a fitted effect of over 60% in size
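Luminescence from Amplite-detected luciferase (10 minutes, ambient) reports Rab9 promoter activation. Before that, stable Rab9-luciferase Huh7 cells (1500/well, reduced-serum OP-MEM I plus 10% FBS) were exposed to compound for 24 hours at 37C.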
FLuc modulator – firefly luciferase modulation, counter-screen for miR-21 project; P08659; purified FLuc, Km substrates, luminescence inhibition; actives 6.9% (n = 360,000); Potency, µM (top dose mostly 57.5 µM), inactives show at the top dose activity change, negative = inhibition, usual class: inhibitors;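 further: plate controls were vehicle for no effect and reference inhibitor for full effect; nearly all actives have a fitted effect of over 55% in size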
Target sequence (P08659 whole entry, looked up): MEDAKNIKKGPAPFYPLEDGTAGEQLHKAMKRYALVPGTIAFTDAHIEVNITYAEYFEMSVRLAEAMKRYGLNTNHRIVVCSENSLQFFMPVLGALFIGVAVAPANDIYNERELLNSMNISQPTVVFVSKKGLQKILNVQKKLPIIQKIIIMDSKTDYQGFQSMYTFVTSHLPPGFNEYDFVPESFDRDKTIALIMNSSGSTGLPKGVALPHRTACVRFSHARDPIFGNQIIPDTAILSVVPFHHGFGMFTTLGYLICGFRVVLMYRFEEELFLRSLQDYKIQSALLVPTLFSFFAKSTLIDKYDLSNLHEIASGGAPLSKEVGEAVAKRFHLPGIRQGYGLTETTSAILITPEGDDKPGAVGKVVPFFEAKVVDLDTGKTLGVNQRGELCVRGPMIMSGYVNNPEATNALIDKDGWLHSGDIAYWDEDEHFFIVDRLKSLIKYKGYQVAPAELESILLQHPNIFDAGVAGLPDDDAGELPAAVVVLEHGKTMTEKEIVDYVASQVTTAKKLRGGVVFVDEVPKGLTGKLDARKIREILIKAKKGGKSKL
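Purified P. pyralis luciferase, 10 nM final, with Km-level 10 uM D-luciferin and 10 uM ATP in 50 mM Tris acetate pH 7.5, 10 mM Mg acetate, 0.01% Tween-20, 0.05% BSA; 6-point qHTS titration about 60 µM downward; luminescence read.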
SMN2 splice up – enhancers of SMN2 splice variant expression. Potency, µM (top dose mostly 46.1 µM), inactives show top-dose activity change, positive = activation, most hits filed as activators. actives 2.8% (n = 210,000). AID 1458. HEK293 SMN2-luciferase splicing reporter, luminescence, 30-36 h; further: % of control where 0% means no effect; nearly all actives have a fitted effect of over 55% in size
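HEK293 cells carry an SMN2 minigene-luciferase reporter in which exon 7 inclusion puts luciferase in frame. Cells were seeded at 2000 cells/well, attached for 10-12 hours, then exposed to compounds for 30-36 hours at 37C before ONE-Glo luminescence.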
NPC1 prom act – activators of NPC1 promoter. AID 485313. Huh7 NPC1 promoter luciferase reporter, 24 h. actives 2.4% (n = 320,000). Potency, µM (series often up to 9.22 µM), for the others: at the highest dose activation, hits mostly activators; further: % of control where 0% means no effect; nearly all actives have a fitted effect of over 60% in size
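Compounds in DMSO were transferred onto Huh7 NPC1-luciferase reporter cells pre-incubated 2 h; after 24 h at 37 °C, Amplite reagent was dispensed and luminescence recorded 10 min later.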
ELG1 genotoxic – induces genotoxicity in HEK293T cells with luciferase-tagged ELG1 | HEK293T ELG1-luciferase reporter, luminescence, 16 h | Potency, µM (doses to about 46 µM), for inactives: top-dose activity change, positive = activation, usual class: activators | actives 1.3% (n = 330,000) | AID 504466; further: % of control where 0% means no effect; nearly all actives have a fitted effect of over 60% in size
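Screening used a luciferase reporter fused to human ELG1 in HEK293T cells. Luminescence was read on a CCD plate imager after 16 hr exposure and 30 min ONE-Glo incubation.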
KinaseGlo FLuc – Kinase-Glo luciferase inhibition (counter-screen); Q27757; Kinase-Glo luciferase, ATP luminescence, 8 min; Potency, µM (doses to about 38.3 µM), without a hit: at the top dose activity change, negative = inhibition, most hits filed as inhibitors; actives 0.28% (n = 200,000); AID 1379; further: on the % scale 0 is the no-effect control and ±100 the full control effect; nearly all actives have a fitted effect of over 60% in size
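Luminescence was the read-out, taken after 8-minute incubation at ambient temperature. Luciferase turned over luciferin with 10 uM ATP in imidazole pH 7.2 buffer containing KCl, MgCl2, Tween 20 and BSA.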
An asterisk follows results filed as active; ? = inconclusive; . = not tested or not shown; ! = repeats disagree; [ ] = remark or other dose. Only some compounds are listed: those with a hit (about 7.5% of all), similar ones and a draw of the others. The call rests on the fitted dose curve; in most records, active means well fitted curve in the direction sought with a large enough effect; inconclusive means small, poorly fitted or top-dose-only effect, or another doubt; inactive means no such curve, though single readings can be large; an effect the other way counts as inactive or inconclusive. Potency means the concentration at half of the fitted maximal effect.

SMILES	Rab9 promoter act	FLuc modulator	SMN2 splice up	NPC1 prom act	ELG1 genotoxic	KinaseGlo FLuc
CC/C(=N\Nc1ccc([N+](=O)[O-])cc1[N+](=O)[O-])c1ccc(O)cc1	-2.3%	-1.4%	.	0.1%	-0.7%	.
COc1ccc(N(CC(=O)Nc2ccccc2C(=O)NCCc2ccccc2)S(C)(=O)=O)cc1OC	2.2%	-0.3%	?	-0.8%	-1.6%	-3.1%
Cc1ccc(N2C(S)=C(C#N)C(=O)NC2c2cccs2)cc1 (configuration not stated)	0.5%	-15.8%	4.47µM*	-0.3%	-1.2%	-0.4%
Clc1ccc(-c2cc3ccccc3[nH]2)cc1	3.98µM*	9.53µM*	17.7%	?	?	0.0%
COc1cc2oc3ccccc3c(=O)c2cc1OC	5.3%	?	.	?	?	.
COCCn1c(C)c(C)c2c(NCCc3ccccc3)ncnc21	0.501µM*	0.849µM*	.	0.355µM*	?	.
O=C1c2cccnc2C(Nc2ccc(Br)cc2Br)N1Cc1cccs1 (configuration not stated)	2.6%	3.8%	-2.8%	-5.5%	?	-0.3%
Cc1ccn2c(NC3CCCC3)c(-c3cccs3)nc2c1	?	19µM*	9.0%	15.7%	-3.4%	-13.1%
CC(=O)c1ccc(OCc2cc(C(=O)N(C)C3CCOC3)no2)cc1 (configuration not stated)	2.2%	0.6%	.	7.8%	3.2%	.
COc1ccc(C2CC2/C(=N/O)c2ccccn2)cc1 (configuration not stated)	?	?	12.3%	14.2%	4.3%	-4.8%
COc1cc(OC)c(OC)cc1/C=N/NC(=O)CSc1ccccc1F	-4.1%	?	.	2.0%	1.7%	.
COc1ccc(Br)c(-c2nnc(CS(=O)(=O)c3ccccc3)o2)c1	2.82µM*	19µM*	.	?	?	.
Cc1cccc(C(=O)O)c1C[C@H]1NCC[C@H]2c3ccccc3N[C@@H]12	.	.	-1.6%[9.22 µM]	.	.	-5.2%[7.66 µM]
Clc1cc2nc(-c3cccnc3Cl)[nH]c2cc1Cl	?	3.01µM*	.	0.891µM*	4.61µM*	.
O=c1[nH]c(-c2ccccc2)nnc1-c1ccccc1	?	16.9µM*	.	?	?	.
COc1cccc(OCc2cc(C(=O)N(C)Cc3nc4ccccc4[nH]3)no2)c1	?	10.7µM*	.	3.16µM*	?	.
Cc1[nH]n(-c2ccccc2)c(=O)c1C(c1cc(Cl)ccc1O)c1c(C)[nH]n(-c2ccccc2)c1=O	.	19µM*	3.0%	.	.	.
O=C(Oc1ccc(-c2ccccc2)cc1)N1CCOCC1	2µM*	21.3µM*	?	2.82µM*	?	1.0%
Cc1ccc(Nc2ncc3c(n2)CC(C)CC3=O)c(C)c1 (configuration not stated)	?	7.57µM*	.	27.1%	7.3µM*	.
COc1cc(C(=O)Oc2ccccc2/C=N/NC(=O)c2ccc(Cl)cc2Cl)cc(OC)c1OC	?	?	?	3.55µM*	15.0%	4.1%
COc1cc(NS(=O)(=O)c2ccc(NC(=S)NC(=O)COc3ccccc3OC)cc2)nc(OC)n1	-2.8%	?	.	-4.8%	-1.3%	-0.6%
O=C(Nc1cccc(NC(=O)c2ccco2)c1)c1ccc2c(c1)OCO2	-5.0%	15.1µM*	3.0%	2.6%	0.3%	-12.2%
CNC(=O)c1cc2ccccc2o1	-3.7%	-3.5%	22.0%	0.5%	6.6%	-1.2%
COc1ccc(S(=O)(=O)N(C)CC(=O)NCCCn2ccnc2)cc1Cl	4.2%	-1.4%	.	-3.8%	3.7%	.
CCCNC(=O)COCc1cc(-c2ccc3c(c2)OCO3)on1	14.9%	?	.	16.8%	12.9%	.
SMILES	Rab9 promoter act	FLuc modulator	SMN2 splice up	NPC1 prom act	ELG1 genotoxic	KinaseGlo FLuc
Cc1nc2ccc(NS(=O)(=O)c3ccc(F)c(F)c3)cc2s1	-10.6%	-0.3%	.	-2.4%	-0.9%	.
COc1ccc(Cl)cc1NC(=O)Nc1ccc(C(=O)N2CCCC2)cc1	18.7%	21.3µM*	.	19.9%	-6.1%	.
C/C(=N/NC(=O)c1ccc2c(c1)OCO2)c1ccc(Br)s1	3.55µM*	0.2%	.	?	?	.
O=C(Cc1ccc(Br)cc1)N1CCc2ccccc2C1	?	16.9µM*	.	?	?	.
COc1ccc(Cl)cc1NC(=S)N1CCCC1	-0.9%	0.5%	4.3%	3.8%	-1.1%	0.4%
CCN(C(=S)Nc1ccc(Oc2ccccc2)cc1)c1ccccc1	-0.8%	2.3%	.	0.0%	4.0%	.
O=C(Nc1ccc(Cl)cc1)OCc1cncs1	?	15.1µM*	-26.2%	?	6.5%	-3.7%
Clc1ccc(CSc2ncn(-c3ccccc3)n2)cc1	2.4%	-28.6%	16.1%	1.8%	1.7%	-1.8%
COc1ccc(-c2csc(NC(=O)C3CCCO3)n2)cc1 (configuration not stated)	3.98µM*	21.3µM*	2.7%	?	?	0.6%
Cn1ncc2c(NCCc3ccccc3)nc(Cl)nc21	.	.	-17.3%[9.22 µM]	.	.	-10.3%[7.66 µM]
Cc1ccc(OCc2nc(-c3ccccn3)n[nH]2)cc1	?	23.9µM*	?	?	6.7%	-6.3%
COc1ccc(C(=O)c2sc(Nc3ccccc3F)nc2N)cc1	2.24µM*	10.7µM*	.	2.82µM*	?	.
COc1ccc(C(=O)NCc2nnc(SCC(=O)N3CCc4ccccc43)n2CCc2ccccc2)cc1	-1.6%	-0.7%	12.1%	-0.7%	-7.3%	0.9%
O=c1[nH]c2ccccc2nc1Cc1ccccc1	4.7%	0.2%	2.2%	1.0%	0.1%	-1.9%
COC(=O)c1c(C)[nH]c(C(=O)OCc2ccc(F)cc2)c1C	3.98µM*	9.53µM*	.	3.55µM*	?	.
CC(C)c1ccc(OCc2ccc(C(=O)NN3CCN(C)CC3)o2)cc1	2.51µM*	?	14.1µM*	2.24µM*	?	3.7%
CCCCN1C=CC(=C2N=c3cccc([N+](=O)[O-])c3=N2)C=C1	?	21.3µM*	11.2µM*	?	?	?
O=C(Nc1ccnn1C1CCN(CCCc2ccccc2)CC1)c1ccccc1Cl	16.7%	4.2%	.	1.4%	-4.5%	.
O=C(NCCCCNC(=O)c1ccc(Br)cc1)c1ccc(Br)cc1	10.2%	5.2%	.	-4.6%	14.4%	.
COC(=O)[C@@H]1C[C@H]1[C@@H](NC(=O)c1cccnc1)c1ccccc1	.	.	-3.1%	.	.	-0.4%
COc1ccccc1-c1ccc(NC2CCCCC2)nn1	?	7.57µM*	10µM*	?	?	-3.1%
Cc1ccc(C(=O)Nc2cccc(-c3ccc(N4CCOCC4)nn3)c2)cc1	3.55µM*	1.35µM*	.	2.51µM*	0.5%	.
COc1ccc(C)cc1NC(=O)Nc1ccccc1	10.1%	?	-10.2%	2.4%	-7.0%	-5.9%
O=C(CCCCCNC(=S)Nc1ccccc1)C[N+](=O)[O-]	0.1%	-12.5%	-2.5%	-0.7%	-3.0%	-0.7%
